± gives the standard deviation.
T1: HaloTag-ATRX ADD domain (163-292)
T1 chain: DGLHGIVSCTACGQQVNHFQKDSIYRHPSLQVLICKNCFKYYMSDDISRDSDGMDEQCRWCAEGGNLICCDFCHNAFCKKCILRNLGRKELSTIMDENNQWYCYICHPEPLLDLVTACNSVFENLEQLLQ


Biological target: T1, HaloTag-ATRX ADD domain (163-292)
Test: peptide microarray binding signal (635 nm), min-max normalized on array (fraction of array maximum); higher = stronger binding
Conditions: peptide region: Unmod H3 variant; binder concentration: 50 nM
Outline: (§1)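 Histone 13-mer peptide–cellulose conjugates were printed in triplicate on nitrocellulose with a Cy3 tracer, then blocked overnight at 4°C. Arrays were probed for 1 h at 4°C with biotin-labelled HaloTag reader fusions (10 nM to 1 μM) plus streptavidin-Alexa Fluor 647, or with rabbit histone antibodies (1:10,000 to 1:2,000) plus anti-rabbit Alexa 647. An Axon GenePix 4000B scanned 635 nm for signal and 532 nm for misprints. Binding signal is the triplicate-spot mean intensity, min-max scaled per library.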

Binder | peptide microarray binding signal
PRKQLATKAARKS [Unmod H3 variant P R K Q L A T K A A R K S] | 0.00345 ± 4.2e-05
PFQRLVREIAQDF [Unmod H3 variant P F Q R L V R E I A Q D F] | 0.0275 ± 0.0017
TARKSTGGKAPRK [Unmod H3 variant T A R K S T G G K A P R K] | 0.00552 ± 0.00053

Same assay, conditions: peptide region: Unmod H3 variant; binder concentration: 500 nM

Binder | peptide microarray binding signal
PRKQLATKAARKS [Unmod H3 variant P R K Q L A T K A A R K S] | 0.0108 ± 0.00017
PFQRLVREIAQDF [Unmod H3 variant P F Q R L V R E I A Q D F] | 0.0328 ± 0.0016
TARKSTGGKAPRK [Unmod H3 variant T A R K S T G G K A P R K] | 0.0118 ± 0.00044

Biological target: HaloTag-ING2 PHD (mouse Ing2 200-280)
Test: as above
Conditions: peptide region: Unmod H3 variant; binder concentration: 10 nM
Outline: as §1

Binder | peptide microarray binding signal
PRKQLATKAARKS [Unmod H3 variant P R K Q L A T K A A R K S] | 0.00722 ± 0.00031
PFQRLVREIAQDF [Unmod H3 variant P F Q R L V R E I A Q D F] | 0.01385 ± 8.4e-05
TARKSTGGKAPRK [Unmod H3 variant T A R K S T G G K A P R K] | 0.00633 ± 0.00044

Same assay, conditions: peptide region: Unmod H3 variant; binder concentration: 100 nM

Binder | peptide microarray binding signal
PRKQLATKAARKS [Unmod H3 variant P R K Q L A T K A A R K S] | 0.0163 ± 0.00099
PFQRLVREIAQDF [Unmod H3 variant P F Q R L V R E I A Q D F] | 0.0259 ± 0.0054
TARKSTGGKAPRK [Unmod H3 variant T A R K S T G G K A P R K] | 0.019 ± 0.0047

Biological target: anti-H3K4me3 antibody ab8580
Test: as above
Conditions: peptide region: Unmod H3 variant; binder concentration: 1:2,000 dilution
Outline: as §1

Binder | peptide microarray binding signal
PRKQLATKAARKS [Unmod H3 variant P R K Q L A T K A A R K S] | 0.00119 ± 3.4e-05
PFQRLVREIAQDF [Unmod H3 variant P F Q R L V R E I A Q D F] | 0.00315 ± 0.00022
TARKSTGGKAPRK [Unmod H3 variant T A R K S T G G K A P R K] | 0.001 ± 4.5e-05

Same assay, conditions: peptide region: Unmod H3 variant; binder concentration: 1:10,000 dilution

Binder | peptide microarray binding signal
PRKQLATKAARKS [Unmod H3 variant P R K Q L A T K A A R K S] | 0.0012 ± 1.2e-05
PFQRLVREIAQDF [Unmod H3 variant P F Q R L V R E I A Q D F] | 0.00759 ± 0.00028
TARKSTGGKAPRK [Unmod H3 variant T A R K S T G G K A P R K] | 0.00114 ± 1.2e-05

Biological target: anti-H3K9me3 antibody ab8898
Test: as above
Conditions: peptide region: Unmod H3 variant; binder concentration: 1:2,000 dilution
Outline: as §1

Binder | peptide microarray binding signal
PRKQLATKAARKS [Unmod H3 variant P R K Q L A T K A A R K S] | 0.000785 ± 1.3e-05
PFQRLVREIAQDF [Unmod H3 variant P F Q R L V R E I A Q D F] | 0.00316 ± 0.00013
TARKSTGGKAPRK [Unmod H3 variant T A R K S T G G K A P R K] | 0.000664 ± 1.2e-05

Same assay, conditions: peptide region: Unmod H3 variant; binder concentration: 1:10,000 dilution

Binder | peptide microarray binding signal
PRKQLATKAARKS [Unmod H3 variant P R K Q L A T K A A R K S] | 0.000923 ± 9.6e-06
PFQRLVREIAQDF [Unmod H3 variant P F Q R L V R E I A Q D F] | 0.00427 ± 5.7e-05
TARKSTGGKAPRK [Unmod H3 variant T A R K S T G G K A P R K] | 0.000923 ± 9.6e-06

Biological target: T1, HaloTag-ATRX ADD domain (163-292)
Test: as above
Conditions: peptide region: Unmod H2B variant; binder concentration: 50 nM
Outline: as §1

Binder | peptide microarray binding signal
PGELAKHAVSEGT [Unmod H2B variant P G E L A K H A V S E G T] | 0.01009 ± 9.9e-05
EGTKAVTKYTSAK [Unmod H2B variant E G T K A V T K Y T S A K] | 0.0108 ± 0.00025

Same assay, conditions: peptide region: Unmod H2B variant; binder concentration: 500 nM

Binder | peptide microarray binding signal
PGELAKHAVSEGT [Unmod H2B variant P G E L A K H A V S E G T] | 0.0228 ± 0.001
EGTKAVTKYTSAK [Unmod H2B variant E G T K A V T K Y T S A K] | 0.0351 ± 0.00073

Biological target: HaloTag-ING2 PHD (mouse Ing2 200-280)
Test: as above
Conditions: peptide region: Unmod H2B variant; binder concentration: 10 nM
Outline: as §1

Binder | peptide microarray binding signal
PGELAKHAVSEGT [Unmod H2B variant P G E L A K H A V S E G T] | 0.0117 ± 0.00035
EGTKAVTKYTSAK [Unmod H2B variant E G T K A V T K Y T S A K] | 0.00776 ± 0.00021

Same assay, conditions: peptide region: Unmod H2B variant; binder concentration: 100 nM

Binder | peptide microarray binding signal
PGELAKHAVSEGT [Unmod H2B variant P G E L A K H A V S E G T] | 0.0287 ± 0.0019
EGTKAVTKYTSAK [Unmod H2B variant E G T K A V T K Y T S A K] | 0.0322 ± 0.0032

Biological target: anti-H3K4me3 antibody ab8580
Test: as above
Conditions: peptide region: Unmod H2B variant; binder concentration: 1:2,000 dilution
Outline: as §1

Binder | peptide microarray binding signal
PGELAKHAVSEGT [Unmod H2B variant P G E L A K H A V S E G T] | 0.0133 ± 0.0011
EGTKAVTKYTSAK [Unmod H2B variant E G T K A V T K Y T S A K] | 0.00196 ± 9.7e-05

Same assay, conditions: peptide region: Unmod H2B variant; binder concentration: 1:10,000 dilution

Binder | peptide microarray binding signal
PGELAKHAVSEGT [Unmod H2B variant P G E L A K H A V S E G T] | 0.0163 ± 0.00093
EGTKAVTKYTSAK [Unmod H2B variant E G T K A V T K Y T S A K] | 0.0028 ± 0.00015

Biological target: anti-H3K9me3 antibody ab8898
Test: as above
Conditions: peptide region: Unmod H2B variant; binder concentration: 1:2,000 dilution
Outline: as §1

Binder | peptide microarray binding signal
PGELAKHAVSEGT [Unmod H2B variant P G E L A K H A V S E G T] | 0.00447 ± 0.00018
EGTKAVTKYTSAK [Unmod H2B variant E G T K A V T K Y T S A K] | 0.000544 ± 1.7e-05

Same assay, conditions: peptide region: Unmod H2B variant; binder concentration: 1:10,000 dilution

Binder | peptide microarray binding signal
PGELAKHAVSEGT [Unmod H2B variant P G E L A K H A V S E G T] | 0.00484 ± 7.1e-05
EGTKAVTKYTSAK [Unmod H2B variant E G T K A V T K Y T S A K] | 0.00115
